From paper PMC7862700, “An all-to-all approach to the identification of sequence-specific readers for epigenetic DNA modifications on cytosine” come the findings set out here.

Common to all, as to experiment: DAPPL (digital affinity profiling via proximity ligation, sequencing); 10 mM Tris-HCl pH 7.5, 50 mM NaCl, 1 mM DTT, 4% glycerol, room temperature, 30 min; GST-TFs on glutathione beads, 16-mer random dsDNA library, 0.1% formaldehyde crosslink after washing; high values mean tight binding
Details in all cases: protein: recombinant; tags: N-terminal GST; dsDNA, one strand shown

One assay has as its target T1, FLI1 (Homo sapiens, UniProt Q01543 1-452).
T1 sequence: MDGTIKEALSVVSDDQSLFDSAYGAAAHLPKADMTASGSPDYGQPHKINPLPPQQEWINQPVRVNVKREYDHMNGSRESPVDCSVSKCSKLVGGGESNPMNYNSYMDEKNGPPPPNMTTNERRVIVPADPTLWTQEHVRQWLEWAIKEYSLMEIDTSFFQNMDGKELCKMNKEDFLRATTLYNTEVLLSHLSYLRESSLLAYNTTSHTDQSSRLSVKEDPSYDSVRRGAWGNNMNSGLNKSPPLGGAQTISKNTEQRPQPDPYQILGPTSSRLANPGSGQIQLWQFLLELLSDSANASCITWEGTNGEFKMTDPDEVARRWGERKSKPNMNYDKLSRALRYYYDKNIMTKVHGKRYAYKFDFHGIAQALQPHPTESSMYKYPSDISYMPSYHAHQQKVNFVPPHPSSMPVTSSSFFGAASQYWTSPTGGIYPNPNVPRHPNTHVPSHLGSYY
The method in brief: (§1)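 After expression in yeast as GST fusions, human transcription factors were bound to glutathione beads, DNA-barcoded and mixed with a tag-only sample. The pools were incubated with 200 nmole of a 16-mer random double-stranded DNA library in Tris/NaCl/DTT/glycerol buffer (30 min, room temperature), washed and crosslinked with 0.1% formaldehyde. Proximity ligation with BsaI/T4 ligase ran for 1 h at 37 °C, before PCR amplification and sequencing on an Illumina NextSeq500. Binding signal is a hexamer's read frequency for a factor divided by its frequency for the tag-only sample.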

The next assay addresses T2, ELK1 (Homo sapiens, UniProt P19419 1-428).
T2 sequence: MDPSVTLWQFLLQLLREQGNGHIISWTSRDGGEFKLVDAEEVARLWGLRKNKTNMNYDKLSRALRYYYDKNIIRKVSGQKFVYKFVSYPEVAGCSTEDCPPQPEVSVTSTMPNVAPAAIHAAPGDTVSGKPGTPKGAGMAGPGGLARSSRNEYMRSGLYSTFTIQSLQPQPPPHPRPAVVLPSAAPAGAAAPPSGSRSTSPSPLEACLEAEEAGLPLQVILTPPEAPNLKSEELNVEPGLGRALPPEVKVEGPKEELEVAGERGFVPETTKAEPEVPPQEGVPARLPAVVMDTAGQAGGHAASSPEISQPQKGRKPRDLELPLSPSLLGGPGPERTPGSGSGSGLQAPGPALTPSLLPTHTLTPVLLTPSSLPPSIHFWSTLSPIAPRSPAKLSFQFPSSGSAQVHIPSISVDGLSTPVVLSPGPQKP
Summed up:
as §1

The next assay concerns the target T3, GABPA (Homo sapiens, UniProt Q06546 1-454).
T3 sequence: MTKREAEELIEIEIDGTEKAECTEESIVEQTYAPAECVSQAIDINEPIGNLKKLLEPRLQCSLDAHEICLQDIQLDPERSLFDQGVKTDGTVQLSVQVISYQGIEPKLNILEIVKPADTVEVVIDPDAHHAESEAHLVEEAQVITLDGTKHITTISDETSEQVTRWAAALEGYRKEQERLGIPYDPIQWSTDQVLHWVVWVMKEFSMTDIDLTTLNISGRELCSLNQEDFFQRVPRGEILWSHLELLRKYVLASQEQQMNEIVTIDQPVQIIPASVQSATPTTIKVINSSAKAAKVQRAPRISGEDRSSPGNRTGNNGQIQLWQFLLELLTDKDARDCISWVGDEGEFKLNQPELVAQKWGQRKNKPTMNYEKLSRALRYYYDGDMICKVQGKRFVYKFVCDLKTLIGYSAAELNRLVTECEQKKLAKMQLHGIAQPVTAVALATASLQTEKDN
Summed up:
as §1

The target of another assay is ELF1 (Homo sapiens, UniProt P32519 1-619). Summed up:
as §1

A further assay has as its target T4, EHF (Homo sapiens, UniProt Q9NZC4 1-300).
T4 sequence: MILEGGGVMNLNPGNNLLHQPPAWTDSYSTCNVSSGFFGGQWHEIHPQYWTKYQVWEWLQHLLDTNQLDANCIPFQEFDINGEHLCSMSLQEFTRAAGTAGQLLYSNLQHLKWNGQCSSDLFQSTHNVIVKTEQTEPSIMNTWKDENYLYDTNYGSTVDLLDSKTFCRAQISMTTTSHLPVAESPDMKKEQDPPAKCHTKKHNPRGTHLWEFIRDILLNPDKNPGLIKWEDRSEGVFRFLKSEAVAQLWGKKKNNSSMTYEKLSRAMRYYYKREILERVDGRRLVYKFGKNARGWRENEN
Summed up: as §1

The next assay deals with SPI1 (Homo sapiens, UniProt P17947 1-270). The method in brief:
as §1

In another assay the target is T5, ELK3 (Homo sapiens, UniProt P41970 1-407).
T5 sequence: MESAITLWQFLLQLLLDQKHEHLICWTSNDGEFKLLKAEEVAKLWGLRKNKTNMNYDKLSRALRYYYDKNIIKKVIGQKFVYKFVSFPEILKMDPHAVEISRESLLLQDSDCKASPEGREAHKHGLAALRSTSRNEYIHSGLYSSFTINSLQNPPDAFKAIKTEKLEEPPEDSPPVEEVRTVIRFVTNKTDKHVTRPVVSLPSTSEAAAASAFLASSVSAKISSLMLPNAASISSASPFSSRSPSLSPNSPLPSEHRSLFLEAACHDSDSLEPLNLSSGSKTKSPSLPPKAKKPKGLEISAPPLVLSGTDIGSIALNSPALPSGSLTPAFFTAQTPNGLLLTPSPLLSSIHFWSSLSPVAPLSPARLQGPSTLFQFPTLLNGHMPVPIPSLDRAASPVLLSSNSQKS
The method in brief: as §1

In another assay the target is T6, FEV (Homo sapiens, UniProt Q99581 1-238).
T6 sequence: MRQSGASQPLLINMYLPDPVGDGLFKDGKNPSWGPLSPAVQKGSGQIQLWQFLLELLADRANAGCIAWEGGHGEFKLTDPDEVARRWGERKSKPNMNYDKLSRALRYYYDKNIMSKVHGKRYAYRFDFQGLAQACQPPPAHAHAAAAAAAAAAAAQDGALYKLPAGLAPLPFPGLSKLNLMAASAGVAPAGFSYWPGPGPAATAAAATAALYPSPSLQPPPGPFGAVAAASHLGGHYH
Summed up:
as §1

The target of the next assay is ETV5 (Homo sapiens, UniProt P41161 1-510). Summed up: as §1
Chain of ETV5 (P41161 whole entry): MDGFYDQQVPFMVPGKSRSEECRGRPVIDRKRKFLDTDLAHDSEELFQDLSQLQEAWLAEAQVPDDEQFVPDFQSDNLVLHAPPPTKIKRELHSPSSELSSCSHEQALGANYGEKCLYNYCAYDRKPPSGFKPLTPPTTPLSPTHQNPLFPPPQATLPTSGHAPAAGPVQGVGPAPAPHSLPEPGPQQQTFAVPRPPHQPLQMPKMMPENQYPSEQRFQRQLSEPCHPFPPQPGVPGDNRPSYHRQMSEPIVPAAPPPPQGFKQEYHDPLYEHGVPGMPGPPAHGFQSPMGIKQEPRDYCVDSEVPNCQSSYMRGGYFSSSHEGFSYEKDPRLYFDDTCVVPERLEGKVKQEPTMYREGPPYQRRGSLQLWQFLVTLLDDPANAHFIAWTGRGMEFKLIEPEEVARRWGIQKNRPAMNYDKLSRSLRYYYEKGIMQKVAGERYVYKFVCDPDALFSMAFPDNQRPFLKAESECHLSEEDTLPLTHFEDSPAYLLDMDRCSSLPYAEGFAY
The next assay addresses T7, SPIC (Homo sapiens, UniProt Q8N5J4 1-248).
T7 sequence: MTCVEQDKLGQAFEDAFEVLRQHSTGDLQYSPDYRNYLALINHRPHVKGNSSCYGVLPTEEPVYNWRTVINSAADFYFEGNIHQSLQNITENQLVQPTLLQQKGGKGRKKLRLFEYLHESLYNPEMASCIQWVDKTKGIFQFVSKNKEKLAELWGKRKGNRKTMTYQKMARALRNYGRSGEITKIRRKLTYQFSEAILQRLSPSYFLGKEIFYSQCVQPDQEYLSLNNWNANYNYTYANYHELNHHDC
Summed up: as §1

In the next assay the target is ELF4 (Homo sapiens, UniProt Q99607 1-663). The method in brief:
as §1

A further assay addresses ETV1 (Homo sapiens, UniProt P50549 1-477). The method in brief:
as §1

In the next assay the target is T8, ERF (Homo sapiens, UniProt P50548 1-548).
T8 sequence: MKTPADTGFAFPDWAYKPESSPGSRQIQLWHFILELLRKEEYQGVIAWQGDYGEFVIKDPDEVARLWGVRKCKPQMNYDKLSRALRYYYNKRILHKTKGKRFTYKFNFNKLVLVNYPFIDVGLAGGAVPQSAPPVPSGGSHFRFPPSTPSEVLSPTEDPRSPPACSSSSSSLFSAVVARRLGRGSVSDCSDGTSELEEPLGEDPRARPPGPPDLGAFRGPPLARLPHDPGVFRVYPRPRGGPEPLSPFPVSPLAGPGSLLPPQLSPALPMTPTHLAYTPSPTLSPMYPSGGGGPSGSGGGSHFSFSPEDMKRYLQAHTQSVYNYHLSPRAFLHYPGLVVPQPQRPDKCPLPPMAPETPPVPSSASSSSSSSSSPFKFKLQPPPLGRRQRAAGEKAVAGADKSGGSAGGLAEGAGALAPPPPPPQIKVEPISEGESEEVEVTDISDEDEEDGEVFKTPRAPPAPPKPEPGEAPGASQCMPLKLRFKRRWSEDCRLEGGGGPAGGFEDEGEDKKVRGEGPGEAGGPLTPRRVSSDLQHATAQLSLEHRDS
Summed up:
as §1

The target in the next assay is T9, ETV3L (Homo sapiens, UniProt Q6ZN32 1-361).
T9 sequence: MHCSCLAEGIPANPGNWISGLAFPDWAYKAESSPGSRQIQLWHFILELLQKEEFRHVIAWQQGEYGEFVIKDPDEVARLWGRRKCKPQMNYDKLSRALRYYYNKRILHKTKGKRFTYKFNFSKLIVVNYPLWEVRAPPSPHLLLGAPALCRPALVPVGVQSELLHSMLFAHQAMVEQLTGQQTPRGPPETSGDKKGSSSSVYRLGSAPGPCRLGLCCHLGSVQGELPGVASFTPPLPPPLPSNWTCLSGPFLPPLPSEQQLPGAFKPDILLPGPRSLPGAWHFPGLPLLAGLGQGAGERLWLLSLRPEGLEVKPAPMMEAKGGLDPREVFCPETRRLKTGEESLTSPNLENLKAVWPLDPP
The method in brief:
as §1

The next assay addresses T10, ETS2 (Homo sapiens, UniProt P15036 1-469).
T10 sequence: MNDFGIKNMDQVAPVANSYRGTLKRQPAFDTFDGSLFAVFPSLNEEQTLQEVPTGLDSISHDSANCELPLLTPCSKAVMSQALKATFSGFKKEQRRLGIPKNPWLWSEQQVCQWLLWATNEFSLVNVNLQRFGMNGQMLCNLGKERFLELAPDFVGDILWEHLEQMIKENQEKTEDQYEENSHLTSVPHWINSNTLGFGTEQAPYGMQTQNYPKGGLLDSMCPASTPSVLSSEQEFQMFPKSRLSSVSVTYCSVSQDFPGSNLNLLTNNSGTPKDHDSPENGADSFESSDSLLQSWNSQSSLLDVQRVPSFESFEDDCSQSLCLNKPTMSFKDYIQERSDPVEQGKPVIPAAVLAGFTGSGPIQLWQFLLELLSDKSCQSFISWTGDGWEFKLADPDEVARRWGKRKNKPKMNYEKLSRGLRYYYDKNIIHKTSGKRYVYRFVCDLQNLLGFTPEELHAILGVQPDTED
Summed up: as §1

A further assay deals with T11, ETV3 (Homo sapiens, UniProt P41162-2 1-143).
T11 sequence: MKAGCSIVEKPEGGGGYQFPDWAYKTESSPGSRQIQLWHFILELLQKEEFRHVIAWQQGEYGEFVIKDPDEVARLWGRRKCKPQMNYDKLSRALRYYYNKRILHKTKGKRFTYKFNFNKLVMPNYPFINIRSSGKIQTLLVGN
Summed up: as §1

In another assay the target is ETV6 (Homo sapiens, UniProt P41212 1-452). Summed up:
as §1

The next assay concerns the target T12, ERG (Homo sapiens, UniProt P11308 1-479).
T12 sequence: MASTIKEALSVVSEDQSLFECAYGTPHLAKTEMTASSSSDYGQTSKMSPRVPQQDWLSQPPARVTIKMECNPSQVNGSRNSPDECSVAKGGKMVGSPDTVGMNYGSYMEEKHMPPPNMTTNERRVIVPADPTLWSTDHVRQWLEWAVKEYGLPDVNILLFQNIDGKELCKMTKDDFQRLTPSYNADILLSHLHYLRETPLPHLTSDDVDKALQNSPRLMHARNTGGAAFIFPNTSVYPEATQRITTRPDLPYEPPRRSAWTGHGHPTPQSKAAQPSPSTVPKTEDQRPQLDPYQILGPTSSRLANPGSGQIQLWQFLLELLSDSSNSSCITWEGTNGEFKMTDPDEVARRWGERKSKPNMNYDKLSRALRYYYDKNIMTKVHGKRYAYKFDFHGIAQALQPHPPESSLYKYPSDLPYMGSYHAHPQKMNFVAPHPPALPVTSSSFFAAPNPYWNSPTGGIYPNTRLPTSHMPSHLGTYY
The method in brief:
as §1

Chain of ELF4 (Q99607 whole entry): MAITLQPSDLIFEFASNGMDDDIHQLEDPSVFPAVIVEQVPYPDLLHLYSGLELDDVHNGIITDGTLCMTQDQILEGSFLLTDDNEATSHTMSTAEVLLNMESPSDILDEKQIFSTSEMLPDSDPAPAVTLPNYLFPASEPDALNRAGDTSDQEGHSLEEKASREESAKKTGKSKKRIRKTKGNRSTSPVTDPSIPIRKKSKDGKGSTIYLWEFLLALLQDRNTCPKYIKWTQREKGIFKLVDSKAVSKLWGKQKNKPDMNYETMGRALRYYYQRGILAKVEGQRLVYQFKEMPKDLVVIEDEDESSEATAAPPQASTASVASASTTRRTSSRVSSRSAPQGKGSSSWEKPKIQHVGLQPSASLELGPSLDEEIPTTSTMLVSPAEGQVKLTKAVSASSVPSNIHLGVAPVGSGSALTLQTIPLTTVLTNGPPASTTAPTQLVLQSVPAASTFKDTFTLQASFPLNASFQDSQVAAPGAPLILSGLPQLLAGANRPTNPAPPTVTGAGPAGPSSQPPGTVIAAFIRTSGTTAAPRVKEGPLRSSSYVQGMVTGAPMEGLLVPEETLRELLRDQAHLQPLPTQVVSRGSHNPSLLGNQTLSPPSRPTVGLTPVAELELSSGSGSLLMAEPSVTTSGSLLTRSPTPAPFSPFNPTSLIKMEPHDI
Chain of ELF1 (P32519 whole entry): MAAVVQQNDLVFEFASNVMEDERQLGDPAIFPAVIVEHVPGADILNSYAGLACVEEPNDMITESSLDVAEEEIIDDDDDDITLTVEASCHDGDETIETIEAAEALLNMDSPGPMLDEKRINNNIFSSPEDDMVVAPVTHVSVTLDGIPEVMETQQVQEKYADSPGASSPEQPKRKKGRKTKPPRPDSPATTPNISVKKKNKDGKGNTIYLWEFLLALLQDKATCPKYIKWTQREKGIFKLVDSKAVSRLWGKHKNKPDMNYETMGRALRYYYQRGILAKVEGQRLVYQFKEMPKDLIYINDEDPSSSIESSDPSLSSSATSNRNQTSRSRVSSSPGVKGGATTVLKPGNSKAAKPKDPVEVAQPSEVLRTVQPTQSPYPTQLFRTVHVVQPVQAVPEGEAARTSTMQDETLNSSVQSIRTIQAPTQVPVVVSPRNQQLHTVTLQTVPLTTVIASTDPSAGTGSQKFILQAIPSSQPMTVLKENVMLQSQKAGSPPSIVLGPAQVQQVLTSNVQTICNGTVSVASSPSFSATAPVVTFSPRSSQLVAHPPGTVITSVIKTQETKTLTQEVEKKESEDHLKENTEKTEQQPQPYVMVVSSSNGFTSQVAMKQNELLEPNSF
Chain of ETV1 (P50549 whole entry): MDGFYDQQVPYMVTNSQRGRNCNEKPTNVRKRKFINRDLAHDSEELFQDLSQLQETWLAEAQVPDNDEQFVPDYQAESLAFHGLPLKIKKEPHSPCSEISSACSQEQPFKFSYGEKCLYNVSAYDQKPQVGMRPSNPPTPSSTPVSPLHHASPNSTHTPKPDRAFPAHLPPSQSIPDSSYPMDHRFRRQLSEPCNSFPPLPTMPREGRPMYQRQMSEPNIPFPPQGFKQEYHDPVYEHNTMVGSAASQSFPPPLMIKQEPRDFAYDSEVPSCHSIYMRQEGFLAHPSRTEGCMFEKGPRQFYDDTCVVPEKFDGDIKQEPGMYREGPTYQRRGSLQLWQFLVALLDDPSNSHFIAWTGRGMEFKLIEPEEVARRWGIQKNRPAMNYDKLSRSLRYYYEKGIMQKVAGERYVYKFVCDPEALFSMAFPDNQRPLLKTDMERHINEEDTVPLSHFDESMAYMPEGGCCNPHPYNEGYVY
Chain of ETV6 (P41212 whole entry): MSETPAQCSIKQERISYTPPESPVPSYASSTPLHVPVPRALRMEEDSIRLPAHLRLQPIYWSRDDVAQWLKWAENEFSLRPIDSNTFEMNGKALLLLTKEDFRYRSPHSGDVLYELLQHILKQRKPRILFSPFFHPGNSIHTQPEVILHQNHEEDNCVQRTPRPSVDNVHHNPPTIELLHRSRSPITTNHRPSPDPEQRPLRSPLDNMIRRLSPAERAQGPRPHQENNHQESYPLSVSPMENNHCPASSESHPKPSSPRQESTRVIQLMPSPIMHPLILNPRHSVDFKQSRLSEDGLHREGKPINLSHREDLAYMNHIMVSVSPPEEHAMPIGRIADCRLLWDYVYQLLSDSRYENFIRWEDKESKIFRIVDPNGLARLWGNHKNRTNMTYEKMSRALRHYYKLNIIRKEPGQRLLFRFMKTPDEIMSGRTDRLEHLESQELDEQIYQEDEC

In the case of TGCGGC, the binding signal in the assay with FLI1 is 1.06 fold enrichment (6-mer frequency, TF over GST control); in the assay with ELK1, 1.04 fold enrichment (6-mer frequency, TF over GST control); with GABPA it was 1.09 fold enrichment (6-mer frequency, TF over GST control); with ELF1 it was 1.05 fold enrichment (6-mer frequency, TF over GST control); with EHF, 1.07 fold enrichment (6-mer frequency, TF over GST control); with SPI1 it was 1.11 fold enrichment (6-mer frequency, TF over GST control). For the same sequence, the binding signal is 1.01 fold enrichment (6-mer frequency, TF over GST control) with ELK3; 1.02 fold enrichment (6-mer frequency, TF over GST control) with FEV; 1.06 fold enrichment (6-mer frequency, TF over GST control) with ETV5; 1.19 fold enrichment (6-mer frequency, TF over GST control) in the assay with SPIC; 1.13 fold enrichment (6-mer frequency, TF over GST control) with ELF4; 1.08 fold enrichment (6-mer frequency, TF over GST control) with ETV1. Also, the binding signal with ERF was 1.14 fold enrichment (6-mer frequency, TF over GST control); with ETV3L, 1.03 fold enrichment (6-mer frequency, TF over GST control); with ETS2, 1.05 fold enrichment (6-mer frequency, TF over GST control); in the assay with ETV3 it was 1.03 fold enrichment (6-mer frequency, TF over GST control); with ETV6, 1 fold enrichment (6-mer frequency, TF over GST control).
Consider GGTCCT, for which the binding signal in the assay with FLI1 is 1.02 fold enrichment (6-mer frequency, TF over GST control); with ERG, 1.01 fold enrichment (6-mer frequency, TF over GST control); with ELF1 it was 1.06 fold enrichment (6-mer frequency, TF over GST control); with ETV5, 1 fold enrichment (6-mer frequency, TF over GST control); with SPIC, 1.11 fold enrichment (6-mer frequency, TF over GST control); with ELF4, 1.02 fold enrichment (6-mer frequency, TF over GST control). Further, the binding signal is 1.16 fold enrichment (6-mer frequency, TF over GST control) with ERF and 1.03 fold enrichment (6-mer frequency, TF over GST control) in the assay with ETV3L.
